# Experimental data published in PubChem BioAssay AID1508600 (Functional Genomics Laboratory (NCATS/FGL), 2020).
# Screen size: about 53,000 sequences; about 3,700 (7%) were called active. The full list was thinned out, with actives kept by preference. Values without a mark were called inactive.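 The calls were made as follows: active = gene knockdowns whose robust z-score for IL-1 alpha signal is at least 2 or at most -2, so actives lie on both sides; inactive = the rest.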
# Test: Components of the Cytosolic LPS Sensing Pathway: Gene Identification via Genome-wide siRNA Screen;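 also: robust z of the log signal after scaling to non-targeting control siRNA wells of the plate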
# Conditions: RAW264.7 macrophages, IL-1a HTRF, actives lie on both sides, screened at 100 nM (by protocol), cells primed 5 h with Pam3CSK4 first
# Procedure, shortened: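 RAW264.7 mouse macrophages reverse-transfected with single siRNAs (100 nM final) for 48h, primed with Pam3CSK4 for 5 hours, then transfected with LipidA for 24 hour. Supernatant IL-1a read by HTRF; values normalized to negative-control median, log-transformed robust z-scores.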
row,Sequence,z-score
1,CCACUUUUGUAAUGGAAGCTT against Mfsd6l,1.89
2,GCCACGUUCCCUUGAUCAUTT against Mx2,1.4
3,GGUUCUAAUUAGAGAAACATT against Tcte1,0.461
4,GGGACGUGUUAAAAAGGGCTT against Cldn5,0.0829
5,GGCCAGGAAAAAAUCUGCATT against Neu1,-0.293
6,CCAUUGCAUAUUUAGUAGCTT against Sox11,-0.765
7,GGCCUCAGACCUUCUAUGATT against Mtap,-0.149
8,GCAUGAUCGUGUUUGUUUATT against Srpk2,0.722
9,GCAGGAGAACUUUUUUAGUTT against Hus1,-1.01
10,CCGUACAUAUGGUGAUCCATT against Rtn1,-0.162
11,GGCCCACGUCCUGUACAUUTT against Tdrd1,3.38 (active)
12,GCAGUAUAAGAAUUUCAUGTT against Thada,-0.325
13,CCAACAUCUAGAGAGUCUGTT against Olfr1031,-1.36
14,GCCACAUCAGAUGAAGUCCTT against Ppm1e,-2.26 (active)
15,GGUGCUAUGUGCGUUUGAUTT against 9830107B12Rik,1.97
16,GCCGUGCAAAGUUUAUUCATT against Nme8,1.06
17,GCCUCGAUGCAAGAUGAUGTT against C2cd2l,-0.82
18,GGUUUUGUCACCAUAGCCATT against 3110040N11Rik,-0.762
19,GGACCAGAUUGCUAAUGAGTT against Fam13a,-0.0932
20,GCAAGAUGAGAAGGAUUUUTT against Zfp691,0.591
21,GCUACUUGCUCAUACAAAGTT against Rag2,0.65
22,GGUAAUAAACGGUAAAUUGTT against B430306N03Rik,-0.763

row,Sequence,z-score
1,GGAGAUGAACAAGGACCUATT against Apoa1,0.717
2,GGUAUUGGGUUCCAUUAUATT against Mcmdc2,-0.197
3,GGAAGUUGACAAAAUAGUGTT against Dlgap5,0.389
4,GGAUGCUCACCUUCAAAUUTT against Il2,2.33 (active)
5,GGUAGACUCUAGAUUAAGATT against Srrm2,-0.58
6,GCCAAACGUGGGUUUGAUATT against Ccna1,4.74 (active)
7,GCUGAGAAUCGUUUAAAUGTT against Ugt2a3,0.00662
8,GCUUAGAUCUUACCCACCCTT against Ptcra,2.52 (active)
9,GCGACUGUACAACGAAUUGTT against Clp1,3.34 (active)
10,GGAAGCAUUGAUUUUCAUCTT against Prok2,1.82
11,GCUCUUGUUAUUUACGUCGTT against Lgi1,0.478
12,GCAUUCCAACGGAUUUAAUTT against Dag1,2.21 (active)
13,GGUGGUCACCAAGAAGUUUTT against Prps2,2.52 (active)
14,GCAAGGUAUUCCAUGCUCATT against Psg27,-0.616
15,CCAGUUUGCACAAGUUUUCTT against Fyco1,1.94
16,GGAUAUGUGUUCAUCCUGUTT against Lrrc18,0.0347
17,CGGGUUUAGGAGCAACCUUTT against Zdhhc4,-3.02 (active)
18,GGAGAAAAUAAGCUGGUAGTT against Slc35f1,3.42 (active)
19,UGCCCAAGACUCAGAAGUCTT against Igf1,0.0658
20,GCUUGGCUUCAGCAUAUGCTT against Phox2b,-0.867
21,CCGAAAAUGGUAAAUAACUTT against Rnf17,0.111
22,GCACAGUAACCUAAAAUACTT against Tanc2,-1.48

row,Sequence,z-score
1,GGAUAGGAAGAAAAUGAAGTT against Slfn2,-2.83 (active)
2,GCAGAGUCACCUUACUAACTT against Fam122b,-0.0407
3,GGACAUUAGCCAACACAUCTT against Scp2d1,1.17
4,GGCAUUCUGAAAAAAUAGCTT against Rb1cc1,-1.55
5,GGAACAAGAAGACUGUGAATT against Pcnt,-0.519
6,GCAAUGAGUAUUCAUGCAATT against Sec61a2,-1.86
7,GGGAUGCGGAGGUUUAAGATT against Dhx37,0.815
8,GGGUUUUGAAACAUGCAGGTT against Cd44,-1.54
9,CCGUGUUAGAGUUUUCGACTT against Top3b,1.2
10,GCAAAUCCCAUGAACAGCUTT against Nvl,-2.55 (active)
11,GCCAUUAACUAUGGGACCUTT against Lck,-0.0729
12,GGAGAACUUCAGUGAGUCCTT against Ambp,-2.43 (active)
13,GGAACCAGAUCUCAUGCCCTT against Endov,-1.47
14,GGACAACUCAAUUCUAAAATT against 4921522P10Rik,-1.22
15,GGUGGAUGAGUUGUUCCUUTT against Adck5,0.637
16,GGCAAUUCAUUGCAUGUUATT against Cdc42ep3,-0.177
17,GGCACAUGGAAUCUUUGAGTT against Edc3,-1.65
18,CCUUGUUACUAUACUACACTT against Ppp1r2,2.59 (active)
19,GGUAUUGGAAAGUAGAAACTT against Igflr1,0.515
20,GGCGAGUUCCAGAUUCUUCTT against Car3,1.69
21,GGCUUCUUAUUGAUGUUGGTT against Asb13,-0.166
22,GGGAAAUGUUGUAGUAGAUTT against Rars2,0.535

row,Sequence,z-score
1,GGAGUACGACUACUACGGUTT against Sfrp5,0.83
2,GGAGAUUCAGAAGAUCCUCTT against Isoc2b,2.49 (active)
3,GCCUGAAUCCGCCACAUUGTT against Cx3cl1,1.6
4,CGUUUGAAUAAUUCAGAGUTT against Armcx2,-0.152
5,GCACUGUAUUCUUGAGCACTT against 1700020L24Rik,2.06 (active)
6,GGACAGCUCUCUUUAGUCUTT against Erf,-1.78
7,GGAGACACAAAAGAAGAUATT against Sec14l4,-0.359
8,GGUCAUAGGUACGUAUCCGTT against Siglech,-0.465
9,GUAUGUUCAUAUGGUUUUCTT against Swi5,2.33 (active)
10,CCUAUUACUCAAACACAGATT against Arl5b,-0.257
11,GGCGGAAGCCAUCUAACUUTT against Arhgef4,-0.519
12,GGGCCUUACGUCAUUCUCUTT against Dnajb7,-0.319
13,CCAAAUAUCACACACCCGATT against Fam187a,0.798
14,GGUUUUUGUUAAGGUCAAUTT against Abca16,0.209
15,GGCCAACUCACCUUUCUAGTT against D630023F18Rik,1.84
16,CCGUCCGAUGAAAAACAGGTT against Prm1,-0.128
17,ACAGGAGUCCAUAGCCGUCTT against Aspscr1,-1.47
18,CCUUCUCAUAGUGAAAGUATT against Zkscan5,1.05
19,CCUUUGUCCGGUCCAUUCCTT against Hk1,-0.654
20,GGUUCUGGAGCAAAUCCACTT against Styk1,2.37 (active)
21,GGCACUUUCGGGAAUUCACTT against Nup160,-2.5 (active)
22,CCUCGACUUUUAUUUGGAUTT against Smg6,-0.0389

row,Sequence,z-score
1,CCCGUAACCAUUUACUGGUTT against Tyro3,0.85
2,GUACGGCAACAUGACCCAGTT against Cd74,0.385
3,GCCAAGACCUAUGAGUAUATT against Naaladl1,1.33
4,GGCAGACAAGUUGUUAAAATT against Nusap1,-0.913
5,GGUGAUAUCUUUCCAUCUUTT against Wiz,-0.176
6,GGAAAGUCCUUCAUCAGCATT against Cep120,-2.91 (active)
7,GGAUUCGCCUUUUCUACCGTT against Hoxb2,0.929
8,GGAGAGAUGGUAUUGUUGGTT against Olfr1298,-0.0094
9,GGCUGCAUUACCCAGCUUATT against Olfr853,0.719
10,GGACUUGUGAUUCAAGCAUTT against Rad23b,0.525
11,GGUCAACCUAAACCAGCAGTT against Csn1s2a,-0.182
12,GGACAGAGAACAAAUGACCTT against 4931417E11Rik,-1.91
13,GGAGAAAAUCAAACCAGAUTT against Ddx19b,0.823
14,GGACCAGAAACCGUGAUAATT against Immp2l,3.96 (active)
15,GGUUCAGACCAUCUUGGAATT against Bag3,-0.936
16,GGAAUCUCGGAGGAAAACUTT against Hyou1,1.99
17,CCUUCUAGUACAAAAGUUGTT against Jmjd1c,1.32
18,CCCGUGGUCCUACAUUGUUTT against Cdon,2.39 (active)
19,GGUCCACUUGCCAUCUAUUTT against Zfp54,-1.09
